The list is not random: actives were taken first. Their share in the collection is about 5.2%.
Tau fibril ThT: tau fibrillization inhibition (ThT binding); P10636; recombinant tau K18 P301L, heparin-induced fibrillization, ThT fluorescence; Potency, µM (series often up to 57.4 µM), for inactives: at the top dose activity, negative = inhibition, usual class: inhibitors; actives 2.1% (n = 270,000); AID 1460; also: potency is read from the fitted curve at half-maximal effect; nearly all actives have a fitted effect of over 55% in size
Target sequence (P10636 561-689 P618L limits assumed): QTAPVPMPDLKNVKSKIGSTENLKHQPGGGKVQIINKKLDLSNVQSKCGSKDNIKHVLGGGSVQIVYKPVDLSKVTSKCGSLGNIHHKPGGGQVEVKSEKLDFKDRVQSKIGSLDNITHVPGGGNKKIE
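ThT emission at 510 nm, taken 1 hr after adding 30 uM dye, quantifies aggregates formed when 20 uM heparin acts on human tau K18 P301L for 6 hr at 37 C.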
Tau FP inhib: inhibitors of human tau fibril formation; AID 1468; K18 P301L tau heparin fibrillization, Alexa594 FP, 6 h; Potency, µM (series often up to 57.7 µM), for the others: at the highest dose activity, negative = inhibition, hits mostly inhibitors; actives 0.39% (n = 280,000); P10636; also: potency is read from the fitted curve at half-maximal effect; nearly all actives have a fitted effect of over 55% in size
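Heparin (20 uM) drove fibril formation of recombinant tau K18 P301L, 15 uM unlabeled with 0.24 uM Alexa 594 label, for 6 hr at 37 C in 100 mM sodium acetate pH 7. Fluorescence polarization (555/632 nm) read 1 hr after 30 uM ThT.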
Sfp PPTase inh: Sfp phosphopantetheinyl transferase inhibition | AID 1490 | Potency, µM, inactives show largest response in the series, negative = inhibition, most hits filed as inhibitors | Biochemical Sfp PPTase activity, qHTS | actives 3.5% (n = 310,000);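 also: the enzyme is Sfp with the accession as filed and its product quenches rhodamine fluorescence; potency is read from the fitted curve at half-maximal effect; 0% = enzyme reaction without inhibitor and -100% = no enzyme wells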
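After 15 min at room temperature with compound, 15 nM Sfp received 5 uM rhodamine-CoA plus 12.5 uM BHQ-2-ybbR (50 mM Hepes pH 7.6, 10 mM MgCl2). Rate came from the fluorescence difference over 30 min, ex 525/em 598 nm.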
FBPA coupling cs: counter-screen for Giardia aldolase inhibitors: coupling enzyme system | coupling enzyme system counterscreen, AmpLite Red fluorescence | activity change, negative = inhibition, % at 58.2 µM, hits read low | actives 0.67% (n = 290,000) | AID 2472; in the data active = activity change below about -30%
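Counterscreen of the coupled detection system alone, without aldolase: glyceraldehyde-3-phosphate coupling enzymes plus AmpLite Red readout. Compounds at 57.5 uM final, 10 min RT preincubation, 20 min RT reaction, fluorescence 525/598 nm.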
Tau fluor cs: counter-screen for tau fibril formation inhibitors; tau K18 P301L (four-repeat tau fragment) Alexa594 fluorescence, heparin fibrillization; Potency, µM (highest dose often 57.7 µM), for inactives: at the top dose activity change, negative = decrease; actives 0.93% (n = 280,000); AID 1463; also: potency is read from the fitted curve at half-maximal effect; nearly all actives have a fitted effect of over 55% in size
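Human K18 P301L tau (15 uM unlabeled plus 0.24 uM Alexa 594-labeled, final) in 100 mM sodium acetate pH 7 was mixed with compound and 20 uM heparin and incubated 6 hr at 37 C.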
* marks the source's active call; other numbers are inactive results; ? = inconclusive; . = no result given; ! = not confirmed by another sample; [ ] = another dose, or the depositor's remark. Unless noted, calls follow the shape of the dose curve; as a rule, active = well fitted curve in the direction sought with a large enough effect; inconclusive = small, poorly fitted or top-dose-only effect, or another doubt; inactive = no such curve, though single readings can be large; an effect the other way counts as inactive or inconclusive. Unless noted, % is scaled to controls: 0 for no effect and ±100 for the full control effect.

SMILES	Tau fibril ThT	Tau FP inhib	Sfp PPTase inh	FBPA coupling cs	Tau fluor cs
Oc1oc(-c2ccccc2)nc1C=Nc1ccccc1	?	5.9%	-12.3%	1.5	-28.4%
CCOC(=O)C1CSc2[nH]c(=O)sc2C1c1ccccc1 (stereo not given)	-18.9%	7.1%	39.8µM*	0.9	-19.2%
Cc1ccc(C2=NNC(=O)C(c3ccc(Cl)cc3)C2)cc1 (stereo not given)	-19.5%	5.4%	-8.7%	1.1	-16.1%
NNC(=O)CN1C(c2ccccc2Br)=Nc2ccc(Br)cc2C1c1ccccc1 (stereo not given)	-5.3%	0.2%	0.5%	-37.8*	-3.1%
O=C(O)C1CSC(c2ccc3c(c2)OCO3)N1 (stereo not given)	?	?	25.1µM*	6.3	-15.0%
COc1ccc(NC(=O)Nc2cc3oc4ccccc4c3cc2OC)cc1	?	?	-20.1%	1.2	8.91µM*[quencher]
Cc1cc(S(=O)(=O)Nc2cccc([N+](=O)[O-])c2)c(C)s1	.	.	15.6%	0.3	.
CSC1CCCCC1(O)CSc1nc2c(cc1C#N)CCCC2 (stereo not given)	-17.7%	1.5%	50.1µM*	3.1	-9.2%
O=C(O)/C=C/C(=O)c1ccc2c(c1)NC(=O)CO2	?	?	8.91µM*	1.7	-0.7%
COc1ccc(-c2cn[nH]c2-c2ccc(OCc3ccccc3)cc2O)cc1OC	-3.0%	?	8.5%	2.6	3.16µM*[quencher]
CCOC(=O)N1CCN(Cc2nc3cc(NC(=O)c4ccc(F)cc4)ccc3n2C(C)C)CC1	-5.0%	-0.3%	.	.	-9.5%
O=c1cc(CN2CCN(Cc3ccccc3)CC2)c2ccc(O)c(O)c2o1	.	.	79.4µM*	-23.3	.
COc1ccc2[nH]cc(CCNc3ncncc3-c3ccc(C(=O)N(C)C)cc3)c2c1	.	.	-23.3%	-0.2	.
CN(C)c1ccc(NC(=O)c2ccc(Cn3cc([N+](=O)[O-])cn3)cc2)cc1	12.6µM*	14.3%	-1.7%	-5.5	?
Cc1nc(Nc2cnc(/C=C/c3cc(C(=O)Nc4cccc(C(F)(F)F)c4)ccc3C)cn2)cc(N2CCNCC2)n1	.	.	50.1µM*	-1.0	.
CCC1CO/C(=C(\C(Cl)=C(Cl)Cl)[N+](=O)[O-])N1 (stereo not given)	35.5µM*	?	3.5%	-0.7	-18.8%
COc1ccc2cc3[n+](cc2c1OC)CCc1cc2c(cc1-3)OCO2	17.8µM*	-9.9%	17.8%	-35.7*!	-8.9%
CCCCCOC(=O)CSc1ncnc2sc3c(c12)CCC(C)C3 (stereo not given)	-17.9%	-10.7%	.	.	-8.3%
CCOCCn1c(N2CCCC2)nc2c1c(=O)[nH]c(=O)n2C	.	.	39.8µM*	-1.3	.
CCC(=O)N1CCc2cc(Br)cc(S(=O)(=O)CCC(=O)Nc3cccc(Cl)c3)c21	-6.1%	-10.0%	.	.	-16.0%
COC(=O)[C@@H](O)CC[C@@H](C)Cc1c(OC)c(OC)c(C)c(OC)c1OC	-7.5%	-2.9%	17.8%	-0.4	-5.3%
CCOC(=O)c1cnc2c(C)cccc2c1Nc1ccc(N2CCOCC2)cc1	22.4µM*	?	-29.3%	-0.6	?
COc1ccc(/C=C/C(=O)Nc2ccc3nc4n(c(=O)c3c2)CCCC4)cc1OC	?	-2.0%	14.8%	1.2	-12.8%
CC1CCN(c2nc3ccccc3nc2C(F)(F)F)CC1	3.2%	-5.7%	.	.	-4.8%
O=C(CCCN1C(=O)c2cccnc2Oc2ccc(Cl)cc21)NCc1ccccc1F	2.6%	-4.1%	.	.	-4.3%
SMILES	Tau fibril ThT	Tau FP inhib	Sfp PPTase inh	FBPA coupling cs	Tau fluor cs
Cc1ccc(-n2c(=O)[nH]c3c(C(N)=O)nc(-c4ccc(C)o4)nc32)cc1	?	-5.2%	44.7µM*	0.6	-3.2%
O=C(CSc1nc2ccccc2s1)Nc1cc(C(=O)O)cc(C(=O)O)c1	-0.4%	-12.8%	56.2µM*	2.4	-4.9%
COc1ccc(S(=O)(=O)N(CC(=O)Nc2cc(Cl)ccc2C)Cc2ccccc2)cc1OC	6.0%	-12.7%	.	.	?
CCOC(=O)Cc1csc(NC(=O)c2csc(C)c2)n1	-14.6%	6.0%	4.8%	0.0	-2.7%
CCOc1ccccc1-n1c(=S)sc2c(=O)n(-c3ccc(C)cc3)c(=S)[nH]c21	-6.8%	-8.0%	44.7µM*	-22.6	-2.5%
COc1ccc(S(=O)(=O)N2CCOCC2)cc1NC(=O)CSc1n[nH]c(C(C)C)n1	-0.4%	3.7%	25.1µM*	0.5	0.8%
CCCCC/C=C\C/C=C\C=C\[C@@H](O)C/C=C\CCCC(=O)O	-17.6%	2.4%	7.6%	1.3	-17.3%
O=C(O)/C=C/C(=O)NNC(=O)c1ccccc1Br	-5.5%	0.7%	56.2µM*	1.6	4.7%
COc1ccc(Oc2ncc3nc(C)c(=O)n(C)c3n2)cc1	.	.	15.9%	0.2	.
Cc1[nH]c(=S)c(C#N)c(C)c1CCC#N	.	4.3%	17.8µM*	-0.6	7.4%
COc1ccc(C(=O)Nc2ccc(Cl)c(S(=O)(=O)Nc3ccccc3OC)c2)cc1	7.4%	?	15.0%	-1.8	?
Cc1cc(C)c(CSc2ncc(-c3ccc([N+](=O)[O-])cc3)[nH]2)c(C)c1	5.01µM*	-10.4%	26.1%	-8.0	6.31µM*[quencher]
O=C(NCCc1csc(-c2ccccc2)n1)c1ccc(Br)o1	?	0.5%	11.9%	6.8	-5.6%
C=C(C)COc1ccc(-c2n[nH]c(C)c2-c2ccc(OC)c(OC)c2)c(O)c1	-9.5%	-10.5%	23.9%	-10.7	14.1µM*[quencher]
Oc1c(Br)cc(Br)cc1-c1nc2ccccc2s1	-12.3%	5.5%	.	.	-5.5%
Cc1ccc(Nc2ccc(NCc3ccccc3)nn2)cc1C	?	?	-11.8%	-0.3	?
Cc1ccc(NS(=O)(=O)c2ccc3[nH]c4c(c3c2)CCCCCC4)cc1Cl	-5.7%	-8.7%	.	.	7.08µM*[quencher]
Cc1cc([N+](=O)[O-])cc2c1NC(c1ccccn1)C1CC=CC21 (stereo not given)	-10.2%	-4.6%	15.8%	-1.7	-11.9%
Cc1ccc(Cl)c(NC(=O)COC(=O)CNS(=O)(=O)/C=C/c2ccccc2)c1Cl	-13.8%	-16.1%	50.1µM*	5.9	-19.6%
CC(=O)Nc1ccc(S(=O)(=O)NNC(=S)NCc2ccco2)cc1	.	.	44.7µM*	.	.
Cc1ncc(CO)c(/C=N/NC(=S)Nc2cccc(Cl)c2)c1O	?	8.0%	50.1µM*	3.1	?
S=C1NC2(CCCCC2)NN1c1ccccc1	?	-0.6%	-61.0%	3.9	-10.5%
O=C1c2cccc3c(Nc4ccccc4Cl)c([N+](=O)[O-])cc(c23)C(=O)N1CCO	11.2µM*	17.9%	-26.2%	2.2	?
CCOC(=O)c1ccc(NC(=O)CC2Sc3ncnn3C2=O)cc1 (stereo not given)	?	4.7%	22.4µM*	-7.1	-3.6%
Cc1cc(C)c(NC(=O)CCn2c(=O)c3cccn3c3ccccc32)c(C)c1	-9.5%	9.2%	.	.	-22.3%

Screening results as filed in PubChem.
